Test systems include HCT-15 colon; HT29 colon; SNB-75 CNS; SNB-19 CNS; U251 CNS; PC-3 prostate; SK-MEL-5 melanoma; UACC-62 melanoma; LOX IMVI melanoma; SK-MEL-28 melanoma; SK-MEL-2 melanoma; EKVX NSCLC; SN12C renal; UO-31 renal; TK-10 renal; ACHN renal; CAKI-1 renal; A498 renal; CCRF-CEM leukemia.
Holding throughout (assay): NCI-60 one-dose screen, 48 h (100 = growth as untreated, 0 = no growth, -100 = all killed)
Conditions in all cases: 10 µM

About 83,000 compounds went through this panel and 20% of them were active in at least one assay; those are over-represented in the sample as a whole.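 Growth was measured after 48 h exposure to one concentration of compound in 96-well plates. Values under 10 count as active.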 A number with no mark means an inactive call. Activity calls are given as the source filed them.

For the compound `COc1ccc2[nH]c(O)c(N=NC(=O)c3cc(-c4ccc(C)cc4)nc4ccccc34)c2c1`, the growth is 62.8% in the assay with HCT-15 colon; 113% with HT29 colon; 95.4% in the assay on SNB-75 CNS; 95.1% in the assay on SNB-19 CNS; 88.5% in the assay with U251 CNS; 93.6% with PC-3 prostate. Further, the growth is 94.6% with SK-MEL-5 melanoma; 96.5% in the assay with UACC-62 melanoma; 83.5% in the assay with LOX IMVI melanoma; 97.5% with SK-MEL-28 melanoma; 111% in the assay on SK-MEL-2 melanoma; 97.6% in the assay with EKVX NSCLC. Also, the growth in the assay on SN12C renal is 92.1%; in the assay with UO-31 renal, 69.9%; with TK-10 renal it was 117%; in the assay on ACHN renal, 81%; in the assay on CAKI-1 renal, 95.5%; in the assay with A498 renal, 126%. Further, in the assay on CCRF-CEM leukemia, the growth is 52.1%.

Consider `O=C(c1ccc(Cl)cc1)C1[C@H](c2ccccc2Br)[C@@H](c2ccccc2)NC12C(=O)Nc1ccc(Br)cc12` (some centres not stated), for which the growth with HCT-15 colon was 9.81% (active); with HT29 colon, -36% (active); in the assay on SNB-75 CNS, 31.9%; in the assay on SNB-19 CNS it was 36.2%; with U251 CNS, -29.1% (active); in the assay on PC-3 prostate, 6.63% (active). In addition, the growth in the assay with SK-MEL-5 melanoma was 14.4%; with UACC-62 melanoma it was 19.6%; with LOX IMVI melanoma, -100% (active); in the assay with SK-MEL-28 melanoma, 43.8%; in the assay on SK-MEL-2 melanoma it was -51% (active); with EKVX NSCLC, 14.7%. The growth with SN12C renal was -63.5% (active); in the assay on UO-31 renal, 13.5%; in the assay with TK-10 renal it was 23.9%; with ACHN renal, 11.9%; in the assay on CAKI-1 renal it was 8.82% (active); in the assay with A498 renal, 74.5%. In addition, the growth in the assay on CCRF-CEM leukemia was 5.86% (active).

On to `O=C(Nc1ccc(I)cc1F)c1cc(-c2ccc(F)cc2F)ccc1O`, for which the growth with HCT-15 colon is 5.34% (active); in the assay with HT29 colon, 17%; with SNB-75 CNS, -23.7% (active); with SNB-19 CNS it was 11.3%; in the assay with U251 CNS, 4.61% (active); with PC-3 prostate it was 2.22% (active). Further, the growth with SK-MEL-5 melanoma is -75.3% (active); in the assay on UACC-62 melanoma, -14.4% (active); in the assay on LOX IMVI melanoma it was 6.5% (active); with SK-MEL-28 melanoma, 4.38% (active); in the assay on SK-MEL-2 melanoma, -39.9% (active); in the assay on EKVX NSCLC, 0.815% (active). The growth is -4.86% (active) in the assay with SN12C renal; -0.556% (active) with UO-31 renal; 19.9% in the assay with TK-10 renal; -5.83% (active) in the assay with ACHN renal; -21% (active) in the assay with CAKI-1 renal; -21.3% (active) with A498 renal. Moreover, the growth in the assay with CCRF-CEM leukemia is 7.55% (active).

`C=C(c1ccc(OC)c(N)c1)c1cc(C)nc2ccccc12`: the growth in the assay with HCT-15 colon was 3.55% (active); in the assay on HT29 colon, -20.8% (active); in the assay on SNB-75 CNS it was 21.4%; in the assay on SNB-19 CNS, 10.3%; in the assay with U251 CNS it was 7.35% (active); in the assay with PC-3 prostate, 31.2%. In addition, the growth in the assay with SK-MEL-5 melanoma is -55% (active); in the assay on UACC-62 melanoma, 24.1%; in the assay with LOX IMVI melanoma it was 10.3%; in the assay on SK-MEL-28 melanoma, 62.4%; in the assay on SK-MEL-2 melanoma, -23.7% (active); in the assay with EKVX NSCLC, 21.5%. The growth was 6.5% (active) in the assay on SN12C renal; 21.4% with UO-31 renal; 78.1% in the assay with TK-10 renal; 24.5% with ACHN renal; 27.1% with CAKI-1 renal; 118% with A498 renal. In addition, the growth in the assay on CCRF-CEM leukemia is 5.19% (active).

As for `O=C(c1ccc(-n2c(=O)[nH]c3ccccc3c2=O)cc1)N1CCOCC1`, the growth in the assay on HCT-15 colon is 99.2%; in the assay with HT29 colon it was 114%; with SNB-75 CNS it was 80.9%; in the assay with SNB-19 CNS it was 95.5%; in the assay with U251 CNS, 105%; with PC-3 prostate it was 103%. The growth is 107% in the assay on SK-MEL-5 melanoma; 92.9% with UACC-62 melanoma; 104% in the assay with LOX IMVI melanoma; 108% in the assay on SK-MEL-28 melanoma; 102% in the assay on SK-MEL-2 melanoma; 101% in the assay on EKVX NSCLC. Besides, the growth in the assay on SN12C renal was 89.8%; in the assay with UO-31 renal, 82.5%; with TK-10 renal it was 97.2%; in the assay on ACHN renal, 103%; with CAKI-1 renal, 89%; in the assay with A498 renal, 116%. The growth in the assay on CCRF-CEM leukemia was 108%.

`CCOC(=O)c1c(CSc2ccccc2)n(C)c2cc(CN(C)C)c(O)c(CN(C)C)c12`: the growth in the assay on HCT-15 colon was 20.5%; in the assay with HT29 colon, 19.8%; with SNB-75 CNS, 89.4%; with SNB-19 CNS it was 60.2%; in the assay with U251 CNS it was 30%; in the assay on PC-3 prostate, 25.1%. Moreover, the growth in the assay on SK-MEL-5 melanoma was 36.4%; in the assay on UACC-62 melanoma, 48.2%; in the assay on LOX IMVI melanoma, 22.2%; with SK-MEL-28 melanoma, 48.6%; with SK-MEL-2 melanoma it was 77.5%; in the assay with EKVX NSCLC, 36.9%. The growth in the assay on SN12C renal is 27.2%; in the assay on UO-31 renal, 28%; in the assay with TK-10 renal, 75.9%; with ACHN renal it was 59%; with CAKI-1 renal, 57.8%; with A498 renal it was 118%. The growth in the assay on CCRF-CEM leukemia is 42.7%.

With `O=C(CNc1nc(-c2ccccc2)cs1)Nc1ccc([N+](=O)[O-])cc1`, the growth in the assay with HCT-15 colon was -23.5% (active); in the assay with HT29 colon it was -44.9% (active); with SNB-75 CNS it was 87.6%; in the assay with SNB-19 CNS, 38.3%; in the assay with U251 CNS, 9.22% (active); with PC-3 prostate it was 33.7%. Moreover, the growth is -69.3% (active) with SK-MEL-5 melanoma; 9.93% (active) in the assay with UACC-62 melanoma; -19.5% (active) with LOX IMVI melanoma; -6.86% (active) with SK-MEL-28 melanoma; 31.1% in the assay with SK-MEL-2 melanoma; 9.52% (active) with EKVX NSCLC. Also, the growth was 16.9% in the assay on SN12C renal; -74.3% (active) with UO-31 renal; -58% (active) in the assay on TK-10 renal; -15.8% (active) in the assay with ACHN renal; 7.15% (active) in the assay on CAKI-1 renal; 109% with A498 renal. Also, the growth in the assay on CCRF-CEM leukemia is 14.3%.

`O=c1[nH][nH]c(Nc2ccccc2)c1N=Nc1ccc(F)cc1`: the growth was 70.1% with HCT-15 colon; 107% in the assay with HT29 colon; 59.4% in the assay with SNB-75 CNS; 95.3% with SNB-19 CNS; 99.9% in the assay on U251 CNS; 95.5% in the assay on PC-3 prostate. The growth was 96.6% in the assay with SK-MEL-5 melanoma; 92.1% with UACC-62 melanoma; 102% in the assay with LOX IMVI melanoma; 108% in the assay on SK-MEL-28 melanoma; 94.1% with SK-MEL-2 melanoma; 72.1% in the assay on EKVX NSCLC. Besides, the growth in the assay on SN12C renal was 79.6%; with UO-31 renal, 66.2%; with TK-10 renal it was 94.5%; in the assay on ACHN renal it was 86.2%; with CAKI-1 renal, 59.3%; in the assay with A498 renal, 110%. In addition, in the assay on CCRF-CEM leukemia, the growth was 93.9%.

The values are drawn from PubChem BioAssay (NCI).
